The source of these data is the supplement of paper PMC6555819.

For this experiment, the system named is VDR:RXRa (NR concentration 270 nM, RXRa partner concentration 90 nM). Briefly: PBM binding z-score (relative to random genomic background probes); higher = stronger binding; sequences stand for … in GC…GCGATTGACAGCGTAGAATGAAGG
The method, then: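 Protein-binding microarray (Agilent 4x180K custom design, double-stranded 60-nt probes: 5' GC cap, 34-nt variable region, 24-nt constant primer region; full probe sequence given). Purified or IVT nuclear receptor:RXRα heterodimers (3:1 NR:RXRα, mostly 270:90 nM) or homodimers were incubated for 1 h in PBS with 2% milk and no ligand, then detected with Alexa488 antibodies. Fluorescence from o1-orientation probes (~5 replicates averaged) was converted to z-scores against 500 random hg19 background probes. Variable regions are seed direct-repeat (DR0–DR5) sites, all their single-nucleotide variants and half-site ablations.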
TCATATAGGTAAACAGGTGTAAGTCCGTAAGTTA registered a PBM binding z-score of 1.6. The result for AGAACGAGGGCAATGAGTTAATAGCACGGGTGGC reads 4.04. The result for CCTCGGAGGACAACAGCAGGTCAGAGCTGCCAGA reads 0.333; that for ATACCAAGGTGATCGTGAGGTCGTTGAAACTAAC, 3.53; that for GCTATTAGTTGATAGGGCAACCGAATGATTCTCG, -0.195.

With TCTATTAGTTAAAGGGCAACCGACGAGTCCGTTT, the PBM binding z-score worked out at 1.46. CGAACTAGGTCAGTGACAGGACAGTGAATAGTAA showed a PBM binding z-score of 0.664.

With CGTCCAAGGGCAAAGGTCAGTGAAGAGATGACGG, the PBM binding z-score was 3.89. The result for ATACGAAGGTGATCGTGAGGTCGTTGATACTAAC reads 3.09; that for GCGACTGGGGCAAAGCTGGTTACCATAAGGTTGG, -0.475; that for TCGAGTAGGTTACCAATGGGCCATTCAGCTTTCT, 0.0845. The result for CCTATTATTTGACCATAAGGGCAACCGAAGCTCG reads 1.28; that for GCGAGTGGGGCATCAGCAGGTTACCATAACTTAA, 0.049; that for CCTAGCAGGCCAGGGTCACTCCAGCATTTCGCTT, 2.18.

In turn, CCTGCTAGGTCAGGGTCAGCTAATCTACAGTATG came in with a PBM binding z-score of 2.86. The result for CCTGCTAGGTCATTGGTCAGCTAAAGCAGCTCGC reads 2.1; that for GCTAGTTGGTCAGTAAGAGGTCACACACCGGTCG, 4.12; that for TCATATAGGTAAAAGGTGAGAGTCGGTGTGGTAA, 1.29. The result for CCGTACGGGTCACTGACAGGTTATAGCATTTGGA reads 3.72. For the sequence CAAACTACGTCACAGAGGTCAAAGTCCGTGCGTA, the PBM binding z-score came out at 5.85. As to GCTGCTAGGTCAGGTTGGTCAGCTGACGGGTACG, the PBM binding z-score is 0.533.

In the case of ACTAGCCGGCCAAGGGTCACTCAAGATTAGTCCG, the PBM binding z-score amounted to 2.59. The result for CCCCGGAGGACAACAGGAGGTCAGAGCTGCCAGA reads 1.91; that for ACTAGTTGGTCAGCTGAGGTCAGACACAATTCGG, 3.07; that for GTACCAGGGTGAATAGGTCGTTGATGAGTAGGCG, 1. The result for GCGACTGGGGCAAAGCAGGTAACCATAAGGTTGG reads -0.313; that for TCGAGTAGGTTAGCCGGGGCATTCAGCCAACATA, 2.46. The result for ACAGACAGGTGAGTGGAGGTAACTCAGCTGGACG reads -0.0789; that for ACTAGCATGCCAAGGGTCACTCAAGATTAGTCCG, 2.93; that for CGTCCAAGGTCAGCAGGTCAGTGTAAGCGACGTG, 4.14. For CCTAACAGGCCAATCTGGGTCACTCAAGGCTTGA, the PBM binding z-score is 1.04. The result for ATCGAAAGGTCGTGAGGTGAGTCTACAGAAAGGC reads 3.66; that for CCTGCTAGGTCAATGGTCAGCTGAAGCAGCTCGC, 0.785. The result for AGAATGAGGTTACGATCAGGGAAACAGAATACAT reads 1.43. The result for CCTTACGGGTCACCGACAGGTTATAGCATTTGGA reads 4.44; that for CGAACTAGGTCATTGACAGGACGGTGAATAGTAA, 1.62. Take TCGAGTAGGTTGCCAATGGGGCATTCAGCTTTCT: the PBM binding z-score is -0.316. Sequence ATCTCTAGGTAAATATAGTTCAGTGAATGCAAAT came in with a PBM binding z-score of 1.44.

Regarding TCGAGTTGGTTACCAATGGGGCATTCAGCTTTCT, the PBM binding z-score is -0.461. Consider CGAACTAGGTCAGAACAGGACAGTGGAGGATGAT, for which the PBM binding z-score was 0.581.
